The values that follow come from paper PMC11062922 (Nature Chemical Biology, 2023).

Common to all, as to design: species or system human, MV4-11 + K-562 + COLO205 + SK-N-BE2 + OVCAR-8
One assay has as its system ARAF. The following applies: read-out: apparent Kd; compound concentrations: 100 nM and 1000 nM (sheet 'Samples'), CATDS: 5.7058151547421603E-2; n = 1.
For the next assay, the system named is AURKB. The note with it: read-out: apparent Kd; compound concentrations: 100 nM and 1000 nM (sheet 'Samples'), CATDS: 7.6313270646160003E-2; n = 1.
The next assay has as its system CDK10. The following applies: read-out: apparent Kd; compound concentrations: 100 nM and 1000 nM (sheet 'Samples'), CATDS: 4.7356603246951401E-2; n = 1.
Another assay has as its system EIF2AK1. The following applies: read-out: apparent Kd; compound concentrations: 100 nM and 1000 nM (sheet 'Samples'), CATDS: 9.9444074650609393E-2; n = 1.
The next assay concerns FN3K. The note with it: read-out: apparent Kd; compound concentrations: 100 nM and 1000 nM (sheet 'Samples'), CATDS: 5.2169605073521003E-2; n = 1.
The test system of a further assay is ICK. The following applies: read-out: apparent Kd; compound concentrations: 100 nM and 1000 nM (sheet 'Samples'), CATDS: 4.7896181585756002E-2; n = 1.
The next assay concerns LATS1. The note with it: read-out: apparent Kd; compound concentrations: 100 nM and 1000 nM (sheet 'Samples'), CATDS: 4.4770495584516998E-2; n = 1.
The subject of another assay is MAP2K5. The note with it: read-out: apparent Kd; compound concentrations: 100 nM and 1000 nM (sheet 'Samples'), CATDS: 0.11655274425704; n = 1.
A further assay deals with MAP3K2. The note with it: read-out: apparent Kd; compound concentrations: 100 nM and 1000 nM (sheet 'Samples'), CATDS: 4.6082371307615597E-2; n = 1.
Another assay deals with MAP3K4. The note with it: read-out: apparent Kd; compound concentrations: 100 nM and 1000 nM (sheet 'Samples'), CATDS: 4.8228704879059399E-2; n = 1.
The next assay deals with MAP4K1. The following applies: read-out: apparent Kd; compound concentrations: 100 nM and 1000 nM (sheet 'Samples'), CATDS: 4.8558197444370697E-2; n = 1.
For another assay, the system named is MAP4K2. The note with it: read-out: apparent Kd; compound concentrations: 100 nM and 1000 nM (sheet 'Samples'), CATDS: 5.6009475369740498E-2; n = 1.
The test system of the next assay is MAP4K3. The note with it: read-out: apparent Kd; compound concentrations: 100 nM and 1000 nM (sheet 'Samples'), CATDS: 7.0202424980237099E-2; n = 1.
A further assay concerns NEK1. The note with it: read-out: apparent Kd; compound concentrations: 100 nM and 1000 nM (sheet 'Samples'), CATDS: 8.0496381389801502E-2; n = 1.
A further assay relates to NEK2. The following applies: read-out: apparent Kd; compound concentrations: 100 nM and 1000 nM (sheet 'Samples'), CATDS: 4.3015896259207202E-2; n = 1.
The test system of another assay is PKMYT1. The note with it: read-out: apparent Kd; compound concentrations: 100 nM and 1000 nM (sheet 'Samples'), CATDS: 4.44842965705885E-2; n = 1.
The subject of a further assay is PTK6. The note with it: read-out: apparent Kd; compound concentrations: 100 nM and 1000 nM (sheet 'Samples'), CATDS: 5.5693628002095402E-2; n = 1.
The next assay deals with RAF1. The note with it: read-out: apparent Kd; compound concentrations: 100 nM and 1000 nM (sheet 'Samples'), CATDS: 4.9993718202349699E-2; n = 1.
For a further assay, the system named is ATM. The note with it: read-out: apparent Kd; compound concentrations: 100 nM and 1000 nM (sheet 'Samples'), CATDS: 0.124711216224064; n = 1.
For a further assay, the system named is EPHB2. The following applies: read-out: apparent Kd; compound concentrations: 100 nM and 1000 nM (sheet 'Samples'), CATDS: 5.4073383937865198E-2; n = 1.
Another assay deals with EPHB4. The following applies: read-out: apparent Kd; compound concentrations: 100 nM and 1000 nM (sheet 'Samples'), CATDS: 6.1726409917068299E-2; n = 1.
The next assay has as its system ERCC2. The following applies: read-out: apparent Kd; compound concentrations: 100 nM and 1000 nM (sheet 'Samples'), CATDS: 5.5764348636942303E-2; n = 1.
Another assay deals with GAK. The note with it: read-out: apparent Kd; compound concentrations: 100 nM and 1000 nM (sheet 'Samples'), CATDS: 5.4131734373928597E-2; n = 1.
For a further assay, the system named is MAPK11. The following applies: read-out: apparent Kd; compound concentrations: 100 nM and 1000 nM (sheet 'Samples'), CATDS: 5.3024764927667702E-2; n = 1.
The next assay relates to MAPK9. The note with it: read-out: apparent Kd; compound concentrations: 100 nM and 1000 nM (sheet 'Samples'), CATDS: 4.8598107075800298E-2; n = 1.
The test system of a further assay is PIK3CD. The following applies: read-out: apparent Kd; compound concentrations: 100 nM and 1000 nM (sheet 'Samples'), CATDS: 0.17871618509773601; n = 1.
The subject of the next assay is PRKAG1. The following applies: read-out: apparent Kd; compound concentrations: 100 nM and 1000 nM (sheet 'Samples'), CATDS: 0.16537945718140701; n = 1.
A further assay deals with PRKCQ. The note with it: read-out: apparent Kd; compound concentrations: 100 nM and 1000 nM (sheet 'Samples'), CATDS: 0.173893551056024; n = 1.
The next assay deals with RPS6KA6. The following applies: read-out: apparent Kd; compound concentrations: 100 nM and 1000 nM (sheet 'Samples'), CATDS: 5.8254455151346002E-2; n = 1.
Another assay relates to SRC. The following applies: read-out: apparent Kd; compound concentrations: 100 nM and 1000 nM (sheet 'Samples'), CATDS: 5.8386134416648999E-2; n = 1.
In the next assay the test system is TNK1. The following applies: read-out: apparent Kd; compound concentrations: 100 nM and 1000 nM (sheet 'Samples'), CATDS: 8.7272147556640506E-2; n = 1.
A further assay has as its system TNK2. The note with it: read-out: apparent Kd; compound concentrations: 100 nM and 1000 nM (sheet 'Samples'), CATDS: 6.9926040964812697E-2; n = 1.

For the compound `Cc1ccccc1CC(=O)N1CCc2cc(-c3cn(C)c4ncnc(N)c34)ccc21` [GSK2603346A], the potency estimated from few doses in the assay on ARAF is 942 nM; in the assay with AURKB, 547 nM; in the assay with CDK10, 1450 nM; in the assay with EIF2AK1 it was 360 nM; in the assay on FN3K, 1140 nM; with ICK it was 1410 nM. For the same compound, the potency estimated from few doses with LATS1 is 1680 nM; in the assay with MAP2K5 it was 287 nM; in the assay on MAP3K2 it was 1550 nM; with MAP3K4, 1380 nM; in the assay with MAP4K1, 1360 nM; in the assay on MAP4K2 it was 979 nM. Besides, the potency estimated from few doses in the assay with MAP4K3 is 632 nM; with NEK1, 501 nM; in the assay with NEK2, 1890 nM; in the assay with PKMYT1, 1710 nM; in the assay with PTK6, 991 nM; in the assay on RAF1, 1260 nM.
As for `CC(C)(O)CCc1cccc(C(=O)c2cnn(-c3ccc(F)cc3)c2N)c1` [RO3200935-000], the potency estimated from few doses in the assay on ATM was 182 nM; in the assay with EPHB2 it was 1310 nM; in the assay with EPHB4, 862 nM; with ERCC2 it was 1180 nM; in the assay with GAK it was 1300 nM; with MAPK11 it was 1400 nM. Further, the potency estimated from few doses in the assay with MAPK9 is 1970 nM; in the assay with PIK3CD, 101 nM; with PRKAG1, 114 nM; with PRKCQ, 105 nM; with RPS6KA6, 1020 nM; with SRC, 1020 nM. For the same compound, the potency estimated from few doses was 366 nM in the assay with TNK1 and 615 nM in the assay with TNK2.
